Source: PubChem
This excerpt belongs to a sample that is enriched for hits.
TbREL1 primary: TbREL1 inhibition, primary screen. P86926. TbREL1 RNA ligation, FRET fluorescence. inhibition, % at 9.66 µM. hit rate 0.49% among 89,000. AID 1117264;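 active means inhibition above the mean inhibition across all screened compounds plus 3 SD, cut at about 11% in these data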;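 further: 0% = plate median of test wells and 100% = NSC42067 control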
Target sequence (P86926 whole entry, looked up): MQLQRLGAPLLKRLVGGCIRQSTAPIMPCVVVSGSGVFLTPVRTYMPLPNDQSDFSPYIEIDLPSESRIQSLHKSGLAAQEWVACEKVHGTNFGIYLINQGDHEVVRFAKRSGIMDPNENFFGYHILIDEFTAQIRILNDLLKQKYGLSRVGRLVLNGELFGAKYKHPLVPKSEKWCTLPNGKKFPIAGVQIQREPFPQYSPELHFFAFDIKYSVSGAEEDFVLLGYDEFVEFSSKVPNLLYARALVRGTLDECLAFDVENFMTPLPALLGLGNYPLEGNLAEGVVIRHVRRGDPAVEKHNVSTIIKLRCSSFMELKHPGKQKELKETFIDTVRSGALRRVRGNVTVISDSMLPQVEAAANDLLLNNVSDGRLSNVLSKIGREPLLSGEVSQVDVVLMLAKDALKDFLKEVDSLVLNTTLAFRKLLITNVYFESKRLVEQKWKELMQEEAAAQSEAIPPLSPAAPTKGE
TbREL1 conf: TbREL1 inhibition, confirmation; inhibition, % at 9.66 µM; shares compounds with TbREL1 primary; hit rate 37% among 390; TbREL1 RNA ligation, FRET fluorescence;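 active means mean inhibition across replicates above a set limit taken from the earlier primary screen, cut at about 11% in these data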;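 further: 0% = REL1 with substrate and DMSO and 100% = REL1 plus control inhibitor NSC42067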
Numbers without * were called inactive.

SMILES	TbREL1 primary	others
O=C(N/N=C/c1ccccn1)c1cccs1	12.1*	TbREL1 conf=6.0
CN(C)CCCNc1ncnc2oc(-c3ccccc3)c(-c3ccccc3)c12	11.7*	TbREL1 conf=5.7
O=C(NCc1ccccc1CN1CCCC1)c1cc2cc(Cl)ccc2o1	12.1*	TbREL1 conf=4.2
COc1ccc(Cl)cc1NC(=S)N1CCN(c2ncccn2)CC1	-0.7
O=C(NC1(O)C(=O)c2ccccc2C1=O)c1ccccc1	22.4*	TbREL1 conf=48.7*
O=C(NC1CCC1)O[C@H]1CC[C@@]23CCCN2C(=O)CCC[C@H]3C1	4.1
Cc1ccc(C)c(NC(=O)c2cccc3c2-c2ccccc2C3=O)c1	2.2
CCOC(=O)C(CC)n1cnc2c(nnn2-c2ccc(C)cc2)c1=O (stereo not drawn)	18.6*	TbREL1 conf=1.8
CC(C)Oc1cccc(-c2n[nH]c(=S)n2N=Cc2ccc(O)cc2O)c1	-3.8
Nc1cccc(-c2nc3ccc(N)cc3s2)c1	-1.2
Cc1sc2nc(SCC(=O)c3ccc(O)c(O)c3)n(C)c(=O)c2c1C	3.6
COc1cccc(N2CCN(CC(=O)NCc3ccco3)CC2)c1	-0.8
CCOc1ccc(-n2c(COc3ccccc3)nnc2SCC(=O)Nc2ccc3c(c2)OCCO3)cc1	5.0
COc1ccc(N2CCN(CCNS(=O)(=O)c3c(C(C)C)cc(C(C)C)cc3C(C)C)CC2)cc1	-3.5
CCC(CC)NC(=O)O[C@H]1CC[C@@]23CCCN2C(=O)CCC[C@H]3C1	9.5
CC(=O)c1cc(-c2ccc([N+](=O)[O-])cc2)c(=O)n2c1CCC2	7.2
O=C(CSc1nc2ccccc2n1CCc1ccccc1)c1ccc(O)c(O)c1	9.1
COc1ccc(C=NNC(=O)c2cc(-c3ccc(C)c(C)c3)n[nH]2)cc1OCc1ccccc1	3.4
O=C(O)CCCc1nc2ccccc2s1	0.4
COC(=O)C1=C(C)N(Cc2ccccc2)C(=NCc2ccco2)N[C@H]1c1cccc(F)c1	5.2
COc1ccc(CCn2c(C)nc3c(c(=O)c4ccccc4n3C)c2=O)cc1	9.0
COc1ccc(-c2cn3nc(C)c(C)nc3n2)cc1OC	1.8
Fc1cccc(F)c1Cn1ccc2ccc(-c3ccc4ccn(Cc5c(F)cccc5F)c4c3)cc21	0.8
O=C(NCc1cccc(C(F)(F)F)c1)O[C@H]1CC[C@@]23CCCN2C(=O)CCC[C@H]3C1	-5.0
COc1cccc(CNC(=O)C2CCCN(c3ncccn3)C2)c1OC (stereo not drawn)	0.9
SMILES	TbREL1 primary	others
COC(=O)C1=C(C)N(Cc2ccccc2C(F)(F)F)C(=NCc2ccc(C(F)(F)F)cc2)NC1c1cccc(F)c1 (stereo not drawn)	14.1*	TbREL1 conf=22.2*
COC(=O)C1=C(C)N(Cc2ccccc2)C(=NCc2ccc(OC)cc2)N[C@H]1c1ccccc1	9.9
Fc1ccc(-c2csc(N3CCOCC3)n2)cc1	-2.7
CC(C)CCNC(=O)C1CCCN(C(=O)c2ccc3c(c2)NC(=O)CS3)C1 (stereo not drawn)	-1.5
CCOc1ccccc1C(=O)Nc1ccc2nc(C)[nH]c(=O)c2c1	1.0
Cc1cccc(NCC(=O)N/N=C/c2cccc(Br)c2)c1	11.7*	TbREL1 conf=-0.6
CN1CCC(N[C@@H](Cc2ccccc2)C(=O)NCC(c2ccccc2)c2ccccc2)(C(=O)NC2CCCCC2)CC1	12.5*	TbREL1 conf=14.3*
COc1ccc(-c2noc(CCC(=O)O)n2)cc1	1.2
CN1CC(O)([C@H](Cc2ccccc2)NC(=O)OC(C)(C)C)OCC1C(=O)NCc1cccc2ccccc12 (stereo partly drawn)	11.1*	TbREL1 conf=-3.2
CC1(C)CC(=O)N(CC(=O)N2CCN(c3cccc(Cl)c3Cl)CC2)c2ccccc2S1(=O)=O	-2.8
CC(=O)C(C(C)=O)C1(O)C(=O)c2ccccc2C1=O	6.7
O=c1/c(=C/c2ccco2)sc2n1CN(c1ccccc1)CN=2	4.1
Nc1ccc(S(=O)(=O)O)cn1	0.6
CC1CCN(c2ccc(C(=O)O)cc2NS(=O)(=O)c2cccc3cccnc23)CC1	-1.0
Cc1ccc(C(=O)C2CCN(CC(=O)N(C)C3CCCCC3)CC2)cc1	-0.8
CC1=CC(=O)C(C(C)C)=C/C1=N\OS(=O)(=O)c1ccccc1	-0.8
CCOC(=O)Cn1c2ccc(C)cc2c2nc(C)sc21	55.0*	TbREL1 conf=4.8
Cc1ccc(NC(=O)C2CCN(S(=O)(=O)c3ccc4[nH]c(=O)oc4c3)CC2)cc1F	-0.8
COCC(=O)N(C)c1nnc(-c2cnccn2)s1	-0.3
COc1ccc(-n2nnc3c(=O)n(CC(=O)N4CCCC4)cnc32)cc1	2.5
O=C(N/N=C/c1ccc(OC(=O)c2cccc(Br)c2)cc1)c1cccnc1	0.3
O=C1C2C(CC3c4ccccc4CCN32)CN1c1ccccc1 (stereo not drawn)	-2.6
COC(=O)c1ccc[n+](CC(=O)c2ccc(Br)cc2)c1	11.3*	TbREL1 conf=0.3
Cc1cc(C(=O)Nc2ccc(Cl)c(Cl)c2)n(-c2ccccc2)n1	-2.7
CCOc1cccc(=O)c2c(C)n(-c3ccc(C(=O)O)cc3)c(C)c12	45.7*	TbREL1 conf=11.5*
SMILES	TbREL1 primary	others
COC(=O)[C@]12C[C@H](CC(=O)NCc3cccc(C(F)(F)F)c3)C(=O)N(Cc3ccc(Cl)cc3Cl)C1=C[C@H](C(C)C)O[C@@H]2C1CC1	4.3
Cc1ccc(C(=O)N/C(=C\c2ccc(-c3cccc([N+](=O)[O-])c3)o2)C(=O)NC(C)(C)C)cc1	-2.0
COC(=O)C1=C(C)N(Cc2ccc(C(F)(F)F)cc2)C(=NCc2ccccc2C(F)(F)F)NC1c1ccc(F)cc1 (stereo not drawn)	13.9*	TbREL1 conf=14.1*
O=C1C[C@H](C(=O)Nc2ccc(Cl)cc2)[C@@H](c2ccccc2)O1	1.9
COc1ccc(-n2c(SCC(=O)Nc3ccc(S(=O)(=O)Nc4nccs4)cc3)nnc2-c2ccco2)cc1	3.7
c1ccc2c(C[C@@H]3CNCCN3CCCCC3CCCCC3)cccc2c1	13.6*	TbREL1 conf=10.6
COc1cccc(OCCNCc2ccccc2)c1	0.8
Cc1nc2cc(-c3ccsc3-n3c(C)ccc3C)[nH]n2c(=O)c1Cl	26.6*	TbREL1 conf=2.9
CCC(=O)Nc1ccc(C(=O)NNC(=O)c2ccccc2)cc1	6.1
C=CCc1c(C)nc2cc(-c3ccc(C)cc3)[nH]n2c1=O	-1.3
COC(=O)C(CN)CN1C(=O)c2ccccc2C1=O (stereo not drawn)	0.0
O=C(NCC1COCCO1)C1CCN(S(=O)(=O)c2cccc3ccccc23)CC1 (stereo not drawn)	1.3
